Measurements published in paper PMC11006913.
Substitutions are numbered along the chain they refer to.

Experiments:
Assay in all cases: PBM; 200 nM protein, PBS
Conditions in all cases: dsDNA, one strand shown
[1] = biological target: T1, SIX6 (Homo sapiens, UniProt O95475 114-200, L167I)
T1 sequence: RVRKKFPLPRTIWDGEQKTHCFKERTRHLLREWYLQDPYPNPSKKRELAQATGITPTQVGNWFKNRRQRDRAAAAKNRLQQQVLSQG

[2] = biological target: T2, SIX6 (Homo sapiens, UniProt O95475 114-200, L143V)
T2 sequence: T1 sequence with L30V, I54L

[3] = biological target: T3, SIX6 (Homo sapiens, UniProt O95475 114-200, H141N)
T3 sequence: T1 sequence with H28N, I54L

[4] = biological target: T4, SIX6 (Homo sapiens, UniProt O95475 114-200, T165P)
T4 sequence: T1 sequence with T52P, I54L

[5] = biological target: T5, SIX6 (Homo sapiens, UniProt O95475 114-200, L167M)
T5 sequence: T1 sequence with I54M

[6] = biological target: T6, SIX6 (Homo sapiens, UniProt O95475 114-200, L143M)
T6 sequence: T1 sequence with L30M, I54L

[7] = biological target: T7, SIX6 (Homo sapiens, UniProt O95475 114-200, L143I)
T7 sequence: T1 sequence with L30I, I54L

[8] = biological target: T8, SIX6 (Homo sapiens, UniProt O95475 114-200, T165G)
T8 sequence: T1 sequence with T52G, I54L

[9] = biological target: T9, SIX6 (Homo sapiens, UniProt O95475 114-200, T139Q)
T9 sequence: T1 sequence with T26Q, I54L

[10] = biological target: T10, SIX6 (Homo sapiens, UniProt O95475 114-200, T165A)
T10 sequence: T1 sequence with T52A, I54L

[11] = biological target: T11, SIX6 (Homo sapiens, UniProt O95475 114-200, L167V)
T11 sequence: T1 sequence with I54V

[12] = biological target: T12, SIX6 (Homo sapiens, UniProt O95475 114-200)
T12 sequence: T1 sequence with I54L

[13] = biological target: T13, SIX6 (Homo sapiens, UniProt O95475 114-200, T165I)
T13 sequence: T1 sequence with T52I, I54L

[14] = biological target: HOXA2 (Homo sapiens, UniProt O43364 129-215, R185T)
[15] = biological target: HOXA2 (Homo sapiens, UniProt O43364 129-215, R185K)
[16] = biological target: HOXA2 (Homo sapiens, UniProt O43364 129-215, Y150S)
[17] = biological target: HOXA2 (Homo sapiens, UniProt O43364 129-215)
Sequence of HOXA2 (Homo sapiens, UniProt O43364 129-215) (O43364 129-215): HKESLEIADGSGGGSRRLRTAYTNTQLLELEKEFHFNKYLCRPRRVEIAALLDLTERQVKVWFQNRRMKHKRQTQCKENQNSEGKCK

Sequence of HOXA2 (Homo sapiens, UniProt O43364 129-215, Y150S) (O43364 129-215 Y150S): as the sequence (O43364 129-215) above, with Y22S counted along it
Sequence of HOXA2 (Homo sapiens, UniProt O43364 129-215, R185T) (O43364 129-215 R185T): as the sequence (O43364 129-215) above, with R57T counted along it
Sequence of HOXA2 (Homo sapiens, UniProt O43364 129-215, R185K) (O43364 129-215 R185K): as the sequence (O43364 129-215) above, with R57K counted along it

| Sequence | binding signal [1] | binding signal [2] | binding signal [3] | binding signal [4] | binding signal [5] | binding signal [6] | binding signal [7] | binding signal [8] | binding signal [9] | binding signal [10] | binding signal [11] | binding signal [12] | binding signal [13] | binding signal [14] | binding signal [15] | binding signal [16] | binding signal [17] |
| --- | --- | --- | --- | --- | --- | --- | --- | --- | --- | --- | --- | --- | --- | --- | --- | --- | --- |
| CGGGAAGC | 9.04 upbm affinity estimate (log intensity, higher = more binding, comparable within an allelic series) | 8.99 upbm affinity estimate (log intensity, higher = more binding, comparable within an allelic series) | 9 upbm affinity estimate (log intensity, higher = more binding, comparable within an allelic series) | 9.05 upbm affinity estimate (log intensity, higher = more binding, comparable within an allelic series) | 9.01 upbm affinity estimate (log intensity, higher = more binding, comparable within an allelic series) | 8.96 upbm affinity estimate (log intensity, higher = more binding, comparable within an allelic series) | 9.03 upbm affinity estimate (log intensity, higher = more binding, comparable within an allelic series) | 9.03 upbm affinity estimate (log intensity, higher = more binding, comparable within an allelic series) | 9.07 upbm affinity estimate (log intensity, higher = more binding, comparable within an allelic series) | 9.03 upbm affinity estimate (log intensity, higher = more binding, comparable within an allelic series) | 9.01 upbm affinity estimate (log intensity, higher = more binding, comparable within an allelic series) | 8.93 upbm affinity estimate (log intensity, higher = more binding, comparable within an allelic series) | 8.99 upbm affinity estimate (log intensity, higher = more binding, comparable within an allelic series) |  |  |  |  |
| CCCAGCCG | 9.06 upbm affinity estimate (log intensity, higher = more binding, comparable within an allelic series) | 8.82 upbm affinity estimate (log intensity, higher = more binding, comparable within an allelic series) | 9.12 upbm affinity estimate (log intensity, higher = more binding, comparable within an allelic series) | 8.84 upbm affinity estimate (log intensity, higher = more binding, comparable within an allelic series) | 9.01 upbm affinity estimate (log intensity, higher = more binding, comparable within an allelic series) | 8.87 upbm affinity estimate (log intensity, higher = more binding, comparable within an allelic series) | 8.92 upbm affinity estimate (log intensity, higher = more binding, comparable within an allelic series) | 9.07 upbm affinity estimate (log intensity, higher = more binding, comparable within an allelic series) | 9.24 upbm affinity estimate (log intensity, higher = more binding, comparable within an allelic series) | 9.06 upbm affinity estimate (log intensity, higher = more binding, comparable within an allelic series) | 8.98 upbm affinity estimate (log intensity, higher = more binding, comparable within an allelic series) | 9.03 upbm affinity estimate (log intensity, higher = more binding, comparable within an allelic series) | 9.05 upbm affinity estimate (log intensity, higher = more binding, comparable within an allelic series) |  |  |  |  |
| CCACCCGC | 9.19 upbm affinity estimate (log intensity, higher = more binding, comparable within an allelic series) | 9.01 upbm affinity estimate (log intensity, higher = more binding, comparable within an allelic series) | 9.2 upbm affinity estimate (log intensity, higher = more binding, comparable within an allelic series) | 9.04 upbm affinity estimate (log intensity, higher = more binding, comparable within an allelic series) | 9.21 upbm affinity estimate (log intensity, higher = more binding, comparable within an allelic series) | 9.22 upbm affinity estimate (log intensity, higher = more binding, comparable within an allelic series) | 9.08 upbm affinity estimate (log intensity, higher = more binding, comparable within an allelic series) | 9.26 upbm affinity estimate (log intensity, higher = more binding, comparable within an allelic series) | 9.36 upbm affinity estimate (log intensity, higher = more binding, comparable within an allelic series) | 9.23 upbm affinity estimate (log intensity, higher = more binding, comparable within an allelic series) | 9.16 upbm affinity estimate (log intensity, higher = more binding, comparable within an allelic series) | 9.18 upbm affinity estimate (log intensity, higher = more binding, comparable within an allelic series) | 9.15 upbm affinity estimate (log intensity, higher = more binding, comparable within an allelic series) |  |  |  |  |
| CGCTGCGC | 8.99 upbm affinity estimate (log intensity, higher = more binding, comparable within an allelic series) | 8.85 upbm affinity estimate (log intensity, higher = more binding, comparable within an allelic series) | 8.98 upbm affinity estimate (log intensity, higher = more binding, comparable within an allelic series) | 8.98 upbm affinity estimate (log intensity, higher = more binding, comparable within an allelic series) | 8.92 upbm affinity estimate (log intensity, higher = more binding, comparable within an allelic series) | 8.96 upbm affinity estimate (log intensity, higher = more binding, comparable within an allelic series) | 8.93 upbm affinity estimate (log intensity, higher = more binding, comparable within an allelic series) | 9 upbm affinity estimate (log intensity, higher = more binding, comparable within an allelic series) | 9.06 upbm affinity estimate (log intensity, higher = more binding, comparable within an allelic series) | 8.88 upbm affinity estimate (log intensity, higher = more binding, comparable within an allelic series) | 9.02 upbm affinity estimate (log intensity, higher = more binding, comparable within an allelic series) | 8.93 upbm affinity estimate (log intensity, higher = more binding, comparable within an allelic series) | 8.95 upbm affinity estimate (log intensity, higher = more binding, comparable within an allelic series) |  |  |  |  |
| CGGCCTGC | 8.86 upbm affinity estimate (log intensity, higher = more binding, comparable within an allelic series) | 8.66 upbm affinity estimate (log intensity, higher = more binding, comparable within an allelic series) | 8.83 upbm affinity estimate (log intensity, higher = more binding, comparable within an allelic series) | 8.82 upbm affinity estimate (log intensity, higher = more binding, comparable within an allelic series) | 8.8 upbm affinity estimate (log intensity, higher = more binding, comparable within an allelic series) | 8.73 upbm affinity estimate (log intensity, higher = more binding, comparable within an allelic series) | 8.72 upbm affinity estimate (log intensity, higher = more binding, comparable within an allelic series) | 8.88 upbm affinity estimate (log intensity, higher = more binding, comparable within an allelic series) | 8.8 upbm affinity estimate (log intensity, higher = more binding, comparable within an allelic series) | 8.82 upbm affinity estimate (log intensity, higher = more binding, comparable within an allelic series) | 8.8 upbm affinity estimate (log intensity, higher = more binding, comparable within an allelic series) | 8.79 upbm affinity estimate (log intensity, higher = more binding, comparable within an allelic series) | 8.82 upbm affinity estimate (log intensity, higher = more binding, comparable within an allelic series) |  |  |  |  |
| CCCCGGGG | 9.12 upbm affinity estimate (log intensity, higher = more binding, comparable within an allelic series) | 8.92 upbm affinity estimate (log intensity, higher = more binding, comparable within an allelic series) | 9.16 upbm affinity estimate (log intensity, higher = more binding, comparable within an allelic series) | 8.88 upbm affinity estimate (log intensity, higher = more binding, comparable within an allelic series) | 9.05 upbm affinity estimate (log intensity, higher = more binding, comparable within an allelic series) | 9.06 upbm affinity estimate (log intensity, higher = more binding, comparable within an allelic series) | 8.94 upbm affinity estimate (log intensity, higher = more binding, comparable within an allelic series) | 9.11 upbm affinity estimate (log intensity, higher = more binding, comparable within an allelic series) | 9.14 upbm affinity estimate (log intensity, higher = more binding, comparable within an allelic series) | 9.14 upbm affinity estimate (log intensity, higher = more binding, comparable within an allelic series) | 9.05 upbm affinity estimate (log intensity, higher = more binding, comparable within an allelic series) | 9.11 upbm affinity estimate (log intensity, higher = more binding, comparable within an allelic series) | 9.08 upbm affinity estimate (log intensity, higher = more binding, comparable within an allelic series) | 6.97 upbm affinity estimate (log intensity, higher = more binding, comparable within an allelic series) | 10.1 upbm affinity estimate (log intensity, higher = more binding, comparable within an allelic series) | 10.4 upbm affinity estimate (log intensity, higher = more binding, comparable within an allelic series) | 7.1 upbm affinity estimate (log intensity, higher = more binding, comparable within an allelic series) |
